In all, about 310,000 compounds went through this assay and about 14,000 (4.5%) showed an effect of 50% or more. Effects have a minus sign here. The sample holds strong results, similar compounds and a random draw of the others, so the mix is not that of the screen.
What follows are compounds tested against human ether-à-go-go-related gene (hERG) potassium channel (human, UniProt Q12809) (assay: primary screen, population patch clamp on CHO cells stably expressing hERG; higher = less effect of the substance).
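Further: peak tail current of the secondary pulse compared with the same well before compound.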

Chain of human ether-à-go-go-related gene (hERG) potassium channel (Q12809 whole entry, looked up): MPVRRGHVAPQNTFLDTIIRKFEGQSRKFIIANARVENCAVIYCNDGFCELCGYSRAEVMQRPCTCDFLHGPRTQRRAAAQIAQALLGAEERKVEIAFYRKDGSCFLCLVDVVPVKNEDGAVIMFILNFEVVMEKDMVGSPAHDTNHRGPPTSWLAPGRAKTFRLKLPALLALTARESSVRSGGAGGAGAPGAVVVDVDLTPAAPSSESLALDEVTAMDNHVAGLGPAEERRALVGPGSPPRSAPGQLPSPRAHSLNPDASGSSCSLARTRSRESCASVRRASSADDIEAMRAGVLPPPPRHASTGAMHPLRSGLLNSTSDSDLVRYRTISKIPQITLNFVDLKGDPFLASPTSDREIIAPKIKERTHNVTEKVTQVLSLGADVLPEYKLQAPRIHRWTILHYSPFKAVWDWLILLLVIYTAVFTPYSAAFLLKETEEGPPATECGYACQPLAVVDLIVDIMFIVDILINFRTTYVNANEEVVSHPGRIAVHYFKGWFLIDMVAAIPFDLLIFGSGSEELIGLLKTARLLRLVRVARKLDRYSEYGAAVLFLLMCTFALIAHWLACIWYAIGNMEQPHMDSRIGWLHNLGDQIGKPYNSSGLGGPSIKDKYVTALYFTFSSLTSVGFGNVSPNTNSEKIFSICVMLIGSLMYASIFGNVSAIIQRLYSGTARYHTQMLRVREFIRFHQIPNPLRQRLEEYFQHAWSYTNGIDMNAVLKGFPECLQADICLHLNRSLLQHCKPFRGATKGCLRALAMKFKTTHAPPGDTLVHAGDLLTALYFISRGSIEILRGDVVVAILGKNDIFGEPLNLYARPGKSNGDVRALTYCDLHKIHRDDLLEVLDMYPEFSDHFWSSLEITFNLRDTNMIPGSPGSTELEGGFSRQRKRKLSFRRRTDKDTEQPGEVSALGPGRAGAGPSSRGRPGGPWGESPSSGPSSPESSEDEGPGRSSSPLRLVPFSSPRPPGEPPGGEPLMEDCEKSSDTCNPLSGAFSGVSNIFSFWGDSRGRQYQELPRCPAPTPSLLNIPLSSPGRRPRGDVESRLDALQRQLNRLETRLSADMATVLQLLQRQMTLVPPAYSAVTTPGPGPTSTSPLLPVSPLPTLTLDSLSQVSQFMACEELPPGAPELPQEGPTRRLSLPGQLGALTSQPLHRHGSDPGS

First: COc1ccc(-c2cc3nc(C)cc(N)n3n2)cc1
Second: CCOc1ccc(-c2cn[nH]c2N)cc1
The “hERG current change (%, negative = inhibition) at 10uM” value of the first is higher: 3.53% for the first, -5.03% for the second.

Going from CCCCC(=O)NC1(C(F)(F)F)C(=O)Nc2c1c(=O)n(C)c(=O)n2C (centres unmarked) to CCN1C(=O)[C@@H]2[C@@H](c3ccc(SC4CCCCC4)c(OC)c3)N3CCC[C@@]3(C(=O)OC)[C@@H]2C1=O.O=C(O)C(F)(F)F, the “hERG current change (%, negative = inhibition) at 10uM” value falls from -4.15% to -56%.

First: O=C(NC1CC(=O)N(c2ccccc2)C1)C(=O)c1c[nH]c2ccccc12 (centres unmarked)
Second: O=C(c1ccccc1-c1nc2ccccc2[nH]1)N1CCOCC1
The “hERG current change (%, negative = inhibition) at 10uM” value of the first is lower: -11.1% for the first, -5.47% for the second.

Going from COc1cc2c(cc1OC)CN(C(=O)/C=C/c1cccc([N+](=O)[O-])c1)CC2 to COc1cc2c(cc1OC)CN(C(=O)/C=C/c1ccc([N+](=O)[O-])cc1)CC2, the “hERG current change (%, negative = inhibition) at 10uM” value falls from -31.2% to -55.1%.

Compared with COc1cc2c(cc1OC)CN(C(=O)/C=C/c1ccc(F)cc1)CC2, CCOc1ccc(C(=O)CC(=O)C(=O)NCCc2ccc(OC)c(OC)c2)cc1 is higher in “hERG current change (%, negative = inhibition) at 10uM” value: -22.2% for the first, -10% for the second.

Compared with CCOc1cc(C(c2c(C)[nH][nH]c2=O)c2c(C)[nH][nH]c2=O)ccc1OC(=O)c1cccc([N+](=O)[O-])c1, COc1ccc(CCNC(=O)COc2ccc(-c3ccc(C)cc3)cc2)cc1OC is lower in “hERG current change (%, negative = inhibition) at 10uM” value: -4.87% for the first, -9.64% for the second.

Going from Cc1cc(-c2ccccc2)cc(-c2ccccc2)[n+]1CCc1ccccc1.[O-][Cl+3]([O-])([O-])[O-] to Cc1cc(-c2ccccc2)cc(C)[n+]1Cc1ccccc1.[O-][Cl+3]([O-])([O-])[O-], the “hERG current change (%, negative = inhibition) at 10uM” value rises from -76.5% to 5.38%.

Going from CCOc1ccc(-c2cc(C)[n+](CCc3ccc(OC)c(OC)c3)c(-c3ccc(OCC)cc3)c2)cc1.[O-][Cl+3]([O-])([O-])[O-] to CCOc1ccc(-c2cc(C)[n+](CCO)c(-c3ccc(OCC)cc3)c2)cc1.[O-][Cl+3]([O-])([O-])[O-], the “hERG current change (%, negative = inhibition) at 10uM” value rises from -83.1% to -62.6%.

Going from CCOc1ccc(-c2nc(C)sc2CC(=O)O)cc1 to COc1ccc(C(=O)Nc2sc3c(c2C(=O)O)CC(C)(C)OC3)cc1, the “hERG current change (%, negative = inhibition) at 10uM” value falls from 11% to -2.18%.

Compared with CCOc1ccc(-c2cc(C)[n+](CCN(CC)CC)c(-c3ccc(OCC)cc3)c2)cc1.[O-][Cl+3]([O-])([O-])[O-], CCOc1ccc(-c2cc(C)[n+](CCN3CCOCC3)c(-c3ccc(OCC)cc3)c2)cc1.[O-][Cl+3]([O-])([O-])[O-] is higher in “hERG current change (%, negative = inhibition) at 10uM” value: -79.3% for the first, -41.4% for the second.

Compared with Br.CC(C)O.Cc1ccc(-c2csc(Nc3ccccc3)[n+]2CCc2ccccc2)cc1, CCOC(C[n+]1c(-c2ccccc2)cc(C)cc1-c1ccccc1)OCC.[O-][Cl+3]([O-])([O-])[O-] is lower in “hERG current change (%, negative = inhibition) at 10uM” value: 20.5% for the first, 3.9% for the second.

Going from O=C(CNC(=O)c1ccc(Br)o1)NNC(=O)c1ccc(Br)cc1 to O=C(Nc1ccccc1C(=O)NCC1CCCO1)c1ccc(Cl)cc1 (centres unmarked), the “hERG current change (%, negative = inhibition) at 10uM” value rises from -35.6% to -34.8%.

First: COCCN1CCN(C(=O)C2CCC(=O)N(Cc3ccccc3OC)C2)CC1 (centres unmarked)
Second: CC1CCN(C(=O)COC(=O)c2ccc(=O)n(Cc3ccccc3)n2)CC1
The “hERG current change (%, negative = inhibition) at 10uM” value of the first is higher: 8.85% for the first, -0.635% for the second.

First: COc1ccc(/C=C(\C#N)C(=O)NCc2ccccc2)cc1
Second: COc1ccc(CN(CC(=O)NCc2ccc(F)cc2)C(=O)c2ccco2)cc1
The “hERG current change (%, negative = inhibition) at 10uM” value of the first is higher: 19.4% for the first, -61.7% for the second.

Going from CCN1C(=O)[C@H]2[C@@H](c3ccc(SC4CCCCC4)c(OC)c3)N3CCCC[C@@]3(C(=O)OC)[C@H]2C1=O.O=C(O)C(F)(F)F to COC(=O)[C@@]12CCCCN1[C@H](c1ccc(SC3CCCCC3)c(OC)c1)[C@@H]1C(=O)N(C)C(=O)[C@@H]12.O=C(O)C(F)(F)F, the “hERG current change (%, negative = inhibition) at 10uM” value rises from 13% to 19.8%.

Going from COC(=O)c1ccccc1NC1=C/C(=N\S(=O)(=O)c2ccc(C(=O)O)cc2)c2ccccc2C1=O to Cc1ccc(-n2c(SCC(=O)N3CC(=O)Nc4ccccc43)nc3ccccc3c2=O)cc1, the “hERG current change (%, negative = inhibition) at 10uM” value rises from -15.5% to -1.05%.

First: CCCCNC(=O)C(C#N)c1nc2ccccc2nc1N1CCN(c2ccccc2F)CC1 (centres unmarked)
Second: CN1CCN(c2ccccc2NC(=O)c2c(F)cccc2F)CC1
The “hERG current change (%, negative = inhibition) at 10uM” value of the first is higher: 4.79% for the first, -19.9% for the second.

Going from Cc1ccc(/C=C/C2=NN(Cc3ccccc3Cl)C(=O)CC2)cc1 to Cc1cc(N)ccc1N=Nc1c(C)n(C)n(-c2ccccc2)c1=O, the “hERG current change (%, negative = inhibition) at 10uM” value falls from -4.44% to -5.57%.

Going from COc1ccc(-c2nnnn2C(C)C)cc1S(=O)(=O)Nc1ccccc1 to Cc1onc(-c2ccccc2)c1C(=O)NC(C)c1ccc2c(c1)OCO2 (centres unmarked), the “hERG current change (%, negative = inhibition) at 10uM” value rises from -13.9% to 27.7%.

Compared with O=C(NCCSc1ccc(Cl)cc1)c1ccc(CN2CCOCC2)cc1, Cc1ccc(SCCNC(=O)c2ccc(CN3CCOCC3)cc2)cc1 is higher in “hERG current change (%, negative = inhibition) at 10uM” value: -58.5% for the first, -32.6% for the second.

Going from Cc1ccc(C(=O)NCCCN2CCOCC2)o1 to O=C(NCCCN1CCOCC1)c1ccc(-c2ccc(Cl)cc2)o1, the “hERG current change (%, negative = inhibition) at 10uM” value falls from 30.3% to -55.1%.

Going from O=C(NCCSc1ccccc1)c1ccc(CN2CCOCC2)cc1 to Cc1cccc(CSCCNC(=O)c2ccc(CN3CCOCC3)cc2)c1, the “hERG current change (%, negative = inhibition) at 10uM” value falls from -10.3% to -28.3%.

Compared with O=C(NCCN1CCOCC1)c1ccc(Cl)cc1, O=C(CCNC(=O)c1ccc(Cl)cc1)NCCCN1CCOCC1 is lower in “hERG current change (%, negative = inhibition) at 10uM” value: 16% for the first, 4.31% for the second.

First: O=C(NCCSCc1c(F)cccc1Cl)c1ccc(CN2CCOCC2)cc1
Second: O=C(NCCSCc1ccc(Cl)cc1Cl)c1ccc(CN2CCOCC2)cc1
The “hERG current change (%, negative = inhibition) at 10uM” value of the first is higher: -26.9% for the first, -54.6% for the second.

First: O=C(NCCCN1CCOCC1)c1ccc(CS(=O)(=O)Cc2ccc(Cl)cc2)o1
Second: Cl.O=C(NCCCN1CCOCC1)c1ccc(CSc2ccc(Cl)cc2)cc1
The “hERG current change (%, negative = inhibition) at 10uM” value of the first is higher: 4.4% for the first, -59.2% for the second.

Going from O=C(CSc1nnc(CNC(=O)c2cccc(C(F)(F)F)c2)o1)NC1CCCC1 to Cc1cc(C(F)(F)F)nc(CCNCc2c(C(=O)N3CCCC3)nc3ccccn23)n1, the “hERG current change (%, negative = inhibition) at 10uM” value falls from 5.51% to -14.4%.

Compared with O=C(Cc1ccc(Br)cc1)N1CCOCC1, O=C(c1nc2ccccn2c1CNCC1OCCc2ccccc21)N1CCOCC1 (centres unmarked) is lower in “hERG current change (%, negative = inhibition) at 10uM” value: 13.6% for the first, -0.852% for the second.

Compared with O=C(NCc1ccco1)/C(=C\c1ccco1)NC(=O)c1cccs1, O=C(CN(Cc1ccccc1)C(=O)c1ccco1)NCc1ccc(F)cc1 is lower in “hERG current change (%, negative = inhibition) at 10uM” value: -14.8% for the first, -31.6% for the second.

First: CCOC(=O)c1c(NC(=O)CSc2nnc(-c3cccnc3)o2)sc(C(C)=O)c1C
Second: O=C(Cc1cccs1)Nc1nc(-c2ccc(F)c(F)c2)cs1
The “hERG current change (%, negative = inhibition) at 10uM” value of the first is lower: -46.1% for the first, 19% for the second.

First: CNC(=S)SCCOc1ccccc1
Second: CC1(C)CC(C(CC(=O)O)c2ccccc2)CCO1 (centres unmarked)
The “hERG current change (%, negative = inhibition) at 10uM” value of the first is lower: -4.52% for the first, 28.9% for the second.

Going from CCOc1ccc(N2CC(C(=O)NCCCN3CCOCC3)CC2=O)cc1 (centres unmarked) to CC(C)Oc1cccc(C(=O)Nc2ccc(N3CCN(S(C)(=O)=O)CC3)cc2)c1, the “hERG current change (%, negative = inhibition) at 10uM” value rises from -5.47% to -0.708%.

Compared with O=C(COc1ccc(Br)cc1Cl)N1CCN(c2ncccn2)CC1, O=C(c1nc2ccccn2c1CNCCCn1cccn1)N1CCCC1 is higher in “hERG current change (%, negative = inhibition) at 10uM” value: -49.7% for the first, -12.1% for the second.

Going from COc1ccc(CN(CCC(c2ccc(F)cc2)C2CCOC(C)(C)C2)C(=O)c2ccco2)cc1 (centres unmarked) to CC1(C)CC(C(CCN(Cc2ccccc2)C(=O)c2ccco2)c2ccc(F)cc2)CCO1 (centres unmarked), the “hERG current change (%, negative = inhibition) at 10uM” value rises from -52.1% to -10.4%.

Going from COc1ccc(CN(CCC(c2ccccc2)C2CCOC(C)(C)C2)C(C)=O)cc1 (centres unmarked) to COc1ccc(CNCCC(c2ccccc2)C2CCOC(C)(C)C2)cc1 (centres unmarked), the “hERG current change (%, negative = inhibition) at 10uM” value falls from -11.6% to -52.1%.

First: CC(c1ccccc1)N(CCC(c1ccccc1)C1CCOC(C)(C)C1)C(=O)c1ccco1 (centres unmarked)
Second: Cc1onc(-c2ccccc2)c1C(=O)NCC(O)c1ccccc1 (centres unmarked)
The “hERG current change (%, negative = inhibition) at 10uM” value of the first is lower: -22.2% for the first, 5% for the second.

First: O=C(CN(Cc1ccccc1F)C(=O)c1ccco1)NCc1ccc(F)cc1
Second: O=C(CN(Cc1ccc(F)cc1)C(=O)c1ccco1)NCc1ccc(F)cc1
The “hERG current change (%, negative = inhibition) at 10uM” value of the first is lower: -50.7% for the first, -40.9% for the second.

Going from COc1cccc(CN(CC(=O)NCc2ccc(F)cc2)C(=O)c2ccco2)c1 to CCCCN(CC(=O)NCc1ccc(F)cc1)C(=O)c1ccco1, the “hERG current change (%, negative = inhibition) at 10uM” value rises from -39.2% to 8.72%.

First: O=C(CN(C(=O)CCC(=O)Nc1nccs1)c1ccc(F)cc1)NCc1ccc(F)cc1
Second: N#Cc1ccc(-c2ccccc2)nc1Sc1ccc(F)cc1
The “hERG current change (%, negative = inhibition) at 10uM” value of the first is higher: 16.8% for the first, 13.2% for the second.

Compared with Cc1cc(=O)[nH]c(SCC(=O)NCCC2=CCCCC2)n1, Cc1ccn2c(CNCC3OCCc4ccccc43)c(C(=O)N3CCCCCC3)nc2c1 (centres unmarked) is lower in “hERG current change (%, negative = inhibition) at 10uM” value: 28.2% for the first, -62.9% for the second.

Going from Cc1c(C(=O)N2CCCCC2)c(S(=O)(=O)N(C)Cc2ccccc2)c(C)n1C to Cc1cccn2c(CNCC3OCCc4ccccc43)c(C(=O)N3CCCCC3)nc12 (centres unmarked), the “hERG current change (%, negative = inhibition) at 10uM” value falls from 2.66% to -19.5%.

Compared with CC1(C)CC2CC(C)(CN2C(=O)COC(=O)c2cccc(O)c2)C1 (centres unmarked), CN1Cc2ccccc2CC1CNCc1c(C(=O)N2CCCC2)nc2ccccn12 (centres unmarked) is lower in “hERG current change (%, negative = inhibition) at 10uM” value: 6.76% for the first, -73.5% for the second.

With O=C1CC(c2ccccc2)CCc2sccc2N1 (centres unmarked) the “hERG current change (%, negative = inhibition) at 10uM” value was -5.86%.

Reference: paper PMC4336329 (PLoS ONE, 2015)
